Source: the supplement of paper PMC11732987, “Enantioselective OTUD7B fragment discovery through chemoproteomics screening and high-throughput optimisation” (Communications Chemistry, 2025)

Key:
Assay in all cases: log2 ratio of Biotin-Ahx-Ub-VS probe labelling (fragment/DMSO); higher = less target engagement (more negative = stronger competition), active = hit call of the paper (q ≤ 0.05, log2 ratio ≤ -1)
Conditions in all cases: compound concentration: 200 uM; treatment time: 3 h
[1] = biological target: T1, USP19 (UniProt O94966)
T1 sequence (whole entry): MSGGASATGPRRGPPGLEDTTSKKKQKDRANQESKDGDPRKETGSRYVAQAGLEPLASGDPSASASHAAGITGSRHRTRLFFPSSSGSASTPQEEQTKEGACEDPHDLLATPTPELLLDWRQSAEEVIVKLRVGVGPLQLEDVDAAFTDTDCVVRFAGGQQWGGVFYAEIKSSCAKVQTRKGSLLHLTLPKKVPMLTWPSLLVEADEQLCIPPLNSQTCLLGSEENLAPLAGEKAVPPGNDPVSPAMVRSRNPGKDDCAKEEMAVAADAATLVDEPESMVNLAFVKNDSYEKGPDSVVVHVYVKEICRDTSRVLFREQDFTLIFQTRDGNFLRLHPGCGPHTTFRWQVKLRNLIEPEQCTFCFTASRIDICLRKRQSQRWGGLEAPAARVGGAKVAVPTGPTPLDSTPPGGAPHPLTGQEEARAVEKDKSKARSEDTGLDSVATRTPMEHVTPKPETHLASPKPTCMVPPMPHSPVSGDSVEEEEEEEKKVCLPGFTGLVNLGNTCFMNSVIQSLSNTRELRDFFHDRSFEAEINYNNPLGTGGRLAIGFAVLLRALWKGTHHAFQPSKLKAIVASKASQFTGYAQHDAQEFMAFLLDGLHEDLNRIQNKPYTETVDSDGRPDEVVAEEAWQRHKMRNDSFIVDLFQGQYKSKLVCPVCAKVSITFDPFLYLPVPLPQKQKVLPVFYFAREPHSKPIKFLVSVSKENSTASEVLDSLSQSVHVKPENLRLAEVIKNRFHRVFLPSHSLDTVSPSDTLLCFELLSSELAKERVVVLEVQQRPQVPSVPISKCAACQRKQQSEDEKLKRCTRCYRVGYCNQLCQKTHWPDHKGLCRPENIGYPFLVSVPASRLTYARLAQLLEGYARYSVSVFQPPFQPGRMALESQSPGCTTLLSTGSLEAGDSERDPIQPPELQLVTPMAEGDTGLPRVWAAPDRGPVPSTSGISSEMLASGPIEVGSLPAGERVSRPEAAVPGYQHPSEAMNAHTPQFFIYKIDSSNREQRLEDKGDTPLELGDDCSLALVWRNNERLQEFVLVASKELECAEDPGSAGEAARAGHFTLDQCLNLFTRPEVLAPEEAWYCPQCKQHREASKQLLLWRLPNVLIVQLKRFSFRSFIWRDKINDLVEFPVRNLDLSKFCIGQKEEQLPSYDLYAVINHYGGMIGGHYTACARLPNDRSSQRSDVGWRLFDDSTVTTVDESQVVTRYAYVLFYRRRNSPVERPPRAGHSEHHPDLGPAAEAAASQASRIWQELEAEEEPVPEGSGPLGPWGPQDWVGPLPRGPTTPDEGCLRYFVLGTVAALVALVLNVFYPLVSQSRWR
Outline: (§1)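 Each value is an average log2 ratio of fragment to vehicle, tested by unpaired t-test. The underlying Spectronaut label-free quantities were global-median-normalised, and only proteins with ≥2 unique peptides were included. Triplicate HEK293T lysate samples (495 µg) were exposed to fragment at 200 µM or vehicle for 3 h, then to Biotin-Ahx-Ub-VS at 0.5 µM final for 1 h, before NeutrAvidin enrichment of labelled DUBs, LysC and trypsin digestion, and diaPASEF LC-MS/MS.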

[2] = biological target: USP24 (UniProt Q9UPU5)
Sequence of USP24 (Q9UPU5 whole entry): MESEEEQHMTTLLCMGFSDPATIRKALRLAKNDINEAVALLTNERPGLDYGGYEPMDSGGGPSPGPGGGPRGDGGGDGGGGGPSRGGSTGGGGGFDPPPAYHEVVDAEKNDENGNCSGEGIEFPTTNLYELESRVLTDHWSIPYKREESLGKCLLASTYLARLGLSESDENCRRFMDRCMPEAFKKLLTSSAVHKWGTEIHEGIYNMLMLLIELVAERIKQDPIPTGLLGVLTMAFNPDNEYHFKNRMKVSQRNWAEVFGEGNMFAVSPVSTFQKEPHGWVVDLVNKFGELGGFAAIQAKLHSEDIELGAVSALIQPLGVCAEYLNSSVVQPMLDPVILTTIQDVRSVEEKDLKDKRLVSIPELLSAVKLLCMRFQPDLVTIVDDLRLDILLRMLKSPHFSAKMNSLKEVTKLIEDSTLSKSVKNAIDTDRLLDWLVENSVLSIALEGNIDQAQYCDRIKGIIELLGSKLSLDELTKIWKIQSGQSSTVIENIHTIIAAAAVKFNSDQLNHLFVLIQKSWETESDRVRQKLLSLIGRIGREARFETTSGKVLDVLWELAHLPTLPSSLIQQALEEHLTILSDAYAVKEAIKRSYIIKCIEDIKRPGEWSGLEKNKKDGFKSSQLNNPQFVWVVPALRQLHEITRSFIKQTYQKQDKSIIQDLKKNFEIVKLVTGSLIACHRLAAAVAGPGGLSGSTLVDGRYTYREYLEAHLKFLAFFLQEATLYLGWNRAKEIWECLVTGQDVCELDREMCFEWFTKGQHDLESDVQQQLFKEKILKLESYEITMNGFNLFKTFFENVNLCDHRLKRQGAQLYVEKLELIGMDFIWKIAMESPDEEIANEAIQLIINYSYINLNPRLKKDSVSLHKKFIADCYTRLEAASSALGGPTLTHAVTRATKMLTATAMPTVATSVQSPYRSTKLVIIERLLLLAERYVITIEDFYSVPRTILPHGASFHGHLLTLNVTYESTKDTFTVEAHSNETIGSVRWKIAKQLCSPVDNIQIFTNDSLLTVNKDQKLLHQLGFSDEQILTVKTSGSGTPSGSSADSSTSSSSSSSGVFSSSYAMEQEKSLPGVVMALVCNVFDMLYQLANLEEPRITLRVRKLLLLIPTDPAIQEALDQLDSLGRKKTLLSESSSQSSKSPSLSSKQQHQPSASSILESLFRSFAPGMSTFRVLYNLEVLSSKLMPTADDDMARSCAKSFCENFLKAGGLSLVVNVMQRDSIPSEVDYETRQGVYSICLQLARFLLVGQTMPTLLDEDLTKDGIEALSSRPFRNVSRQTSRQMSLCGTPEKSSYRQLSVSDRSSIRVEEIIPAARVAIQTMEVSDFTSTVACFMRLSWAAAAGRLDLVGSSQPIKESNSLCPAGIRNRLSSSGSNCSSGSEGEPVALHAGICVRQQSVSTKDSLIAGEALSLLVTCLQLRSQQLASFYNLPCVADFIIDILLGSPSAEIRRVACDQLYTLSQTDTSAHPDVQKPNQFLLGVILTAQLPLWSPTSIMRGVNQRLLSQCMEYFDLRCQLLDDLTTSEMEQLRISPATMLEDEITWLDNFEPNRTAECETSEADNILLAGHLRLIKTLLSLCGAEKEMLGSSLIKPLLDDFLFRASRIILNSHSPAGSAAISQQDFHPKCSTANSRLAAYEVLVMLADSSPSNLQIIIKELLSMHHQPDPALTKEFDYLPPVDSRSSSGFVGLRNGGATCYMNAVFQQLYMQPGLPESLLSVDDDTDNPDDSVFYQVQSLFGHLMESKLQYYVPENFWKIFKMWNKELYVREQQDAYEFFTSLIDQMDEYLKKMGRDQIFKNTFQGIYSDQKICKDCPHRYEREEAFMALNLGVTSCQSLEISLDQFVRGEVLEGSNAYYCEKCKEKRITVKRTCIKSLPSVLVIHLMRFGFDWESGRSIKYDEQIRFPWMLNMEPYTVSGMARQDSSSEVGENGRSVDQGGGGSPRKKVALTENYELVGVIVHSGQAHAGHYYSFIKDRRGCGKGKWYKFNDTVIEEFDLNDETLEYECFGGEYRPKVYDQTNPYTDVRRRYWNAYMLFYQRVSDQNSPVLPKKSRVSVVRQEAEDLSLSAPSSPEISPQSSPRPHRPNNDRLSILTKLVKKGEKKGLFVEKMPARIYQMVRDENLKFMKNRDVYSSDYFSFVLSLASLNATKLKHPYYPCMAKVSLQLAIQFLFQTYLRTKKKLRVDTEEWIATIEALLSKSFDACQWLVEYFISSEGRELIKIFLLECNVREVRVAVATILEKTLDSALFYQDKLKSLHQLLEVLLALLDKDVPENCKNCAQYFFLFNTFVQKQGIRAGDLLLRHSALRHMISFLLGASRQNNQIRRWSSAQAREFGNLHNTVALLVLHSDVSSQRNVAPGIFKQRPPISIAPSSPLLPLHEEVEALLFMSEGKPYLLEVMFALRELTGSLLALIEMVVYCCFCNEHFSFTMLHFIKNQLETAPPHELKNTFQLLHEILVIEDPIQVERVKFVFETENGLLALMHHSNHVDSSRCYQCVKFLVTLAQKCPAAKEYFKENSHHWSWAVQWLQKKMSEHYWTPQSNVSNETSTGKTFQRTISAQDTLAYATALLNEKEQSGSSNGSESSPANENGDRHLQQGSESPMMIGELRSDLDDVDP
Outline: as §1

[3] = biological target: T2, USP25 (UniProt Q9UHP3)
T2 sequence (whole entry): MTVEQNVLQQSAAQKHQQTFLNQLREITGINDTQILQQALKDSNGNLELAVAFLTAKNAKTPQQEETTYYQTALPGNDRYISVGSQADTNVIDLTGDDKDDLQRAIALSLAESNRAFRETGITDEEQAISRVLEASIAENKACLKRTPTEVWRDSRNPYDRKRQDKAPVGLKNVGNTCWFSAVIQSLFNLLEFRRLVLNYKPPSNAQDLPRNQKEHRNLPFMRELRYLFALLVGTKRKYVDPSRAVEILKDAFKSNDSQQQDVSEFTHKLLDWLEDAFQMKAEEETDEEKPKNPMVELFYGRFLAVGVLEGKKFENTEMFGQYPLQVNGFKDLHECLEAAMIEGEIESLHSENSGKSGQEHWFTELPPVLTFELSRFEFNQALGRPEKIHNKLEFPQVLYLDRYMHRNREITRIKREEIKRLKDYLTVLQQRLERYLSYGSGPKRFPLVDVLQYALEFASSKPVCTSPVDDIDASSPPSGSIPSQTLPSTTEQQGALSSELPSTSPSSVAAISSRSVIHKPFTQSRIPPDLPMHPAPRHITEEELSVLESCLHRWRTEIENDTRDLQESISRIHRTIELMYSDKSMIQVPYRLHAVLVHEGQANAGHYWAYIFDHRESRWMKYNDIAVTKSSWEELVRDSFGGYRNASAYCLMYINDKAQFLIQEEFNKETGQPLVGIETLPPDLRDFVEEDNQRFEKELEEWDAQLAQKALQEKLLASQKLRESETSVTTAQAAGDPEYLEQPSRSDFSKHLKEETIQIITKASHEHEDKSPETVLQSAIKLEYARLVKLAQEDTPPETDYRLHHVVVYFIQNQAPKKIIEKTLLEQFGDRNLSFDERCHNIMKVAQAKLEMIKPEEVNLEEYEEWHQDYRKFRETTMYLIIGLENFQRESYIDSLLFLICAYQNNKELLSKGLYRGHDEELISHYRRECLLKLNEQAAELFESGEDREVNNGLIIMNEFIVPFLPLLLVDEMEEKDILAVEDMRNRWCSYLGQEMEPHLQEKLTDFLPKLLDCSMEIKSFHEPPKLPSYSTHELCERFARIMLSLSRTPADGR
Outline: as §1

[4] = biological target: T3, USP28 (UniProt Q96RU2)
T3 sequence (whole entry): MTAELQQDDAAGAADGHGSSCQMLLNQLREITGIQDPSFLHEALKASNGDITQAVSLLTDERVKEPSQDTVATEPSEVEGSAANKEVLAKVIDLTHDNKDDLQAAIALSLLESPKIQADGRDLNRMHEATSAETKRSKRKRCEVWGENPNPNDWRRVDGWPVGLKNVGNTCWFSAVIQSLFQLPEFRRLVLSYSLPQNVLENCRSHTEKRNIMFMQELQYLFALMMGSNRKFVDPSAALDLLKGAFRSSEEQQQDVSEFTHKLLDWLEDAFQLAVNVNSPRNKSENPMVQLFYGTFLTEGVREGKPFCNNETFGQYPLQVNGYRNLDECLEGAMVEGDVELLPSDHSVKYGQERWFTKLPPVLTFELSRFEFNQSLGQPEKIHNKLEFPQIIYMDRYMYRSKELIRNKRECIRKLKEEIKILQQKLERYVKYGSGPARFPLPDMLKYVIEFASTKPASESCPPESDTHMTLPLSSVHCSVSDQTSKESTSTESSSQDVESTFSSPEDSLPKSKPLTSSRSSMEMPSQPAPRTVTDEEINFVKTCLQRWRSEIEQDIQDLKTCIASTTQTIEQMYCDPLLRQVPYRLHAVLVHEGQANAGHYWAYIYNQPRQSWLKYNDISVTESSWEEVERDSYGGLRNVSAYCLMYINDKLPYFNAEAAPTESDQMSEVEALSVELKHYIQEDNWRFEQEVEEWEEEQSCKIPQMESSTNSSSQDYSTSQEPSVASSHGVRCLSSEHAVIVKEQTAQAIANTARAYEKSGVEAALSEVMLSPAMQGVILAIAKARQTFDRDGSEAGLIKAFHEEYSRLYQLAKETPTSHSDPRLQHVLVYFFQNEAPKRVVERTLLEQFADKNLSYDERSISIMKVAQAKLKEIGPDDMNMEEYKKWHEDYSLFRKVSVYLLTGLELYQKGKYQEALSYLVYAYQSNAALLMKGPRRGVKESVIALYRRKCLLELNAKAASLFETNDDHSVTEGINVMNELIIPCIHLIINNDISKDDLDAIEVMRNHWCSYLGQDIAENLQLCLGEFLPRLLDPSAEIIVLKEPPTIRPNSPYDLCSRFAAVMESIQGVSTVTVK
Outline: as §1

Measured: log2 ratio of Biotin-Ahx-Ub-VS probe labelling

O=C(CCl)NCc1ccc2c(c1)OCO2
inactive: [1] -0.272 | [2] -0.3 | [3] -0.0121 | [4] -0.566
